Assay [1] in a line: ATG_CRE_CIS: Attagene CIS-FACTORIAL HepG2 Assay for human cAMP Responsive Element (CRE) binding protein 3 (AID 2282926). The settings on record: HepG2 CRE cis-reporter, Attagene multiplexed mRNA; actives raise or lower the signal. Summed up: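 HepG2 cells transiently transfected with cis-element-driven multiple reporter transcription units; CRE reporter mRNA measured 24 h after dosing by RT-PCR, 6-FAM labelling, HpaI digestion and capillary electrophoresis. Bidirectional fit versus DMSO baseline.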

Assay [2] addresses CCAAT/enhancer-binding protein beta (Homo sapiens) (UniProt P17676). The experiment in a line: ATG_C_EBP_CIS: Attagene CIS-FACTORIAL HepG2 Assay for human CCAAT/Enhancer Binding Protein (C/EBP) beta (AID 2282927). The settings on record: HepG2 Attagene cis-factorial transcription factor reporter; actives raise or lower the signal. Summed up: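 Changes in reporter mRNA, rather than exogenous chimeric receptor activity, reflect native C/EBP signalling in transfected HepG2 cells dosed for 24 h; transcripts are detected by RT-PCR and capillary electrophoresis.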

Assay [3] in a line: ATG_CMV_CIS: Attagene CIS-FACTORIAL HepG2 Assay for human CMV (Internal Marker) (AID 2282928).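 Further: endpoint acts as a background internal control marker rather than a target.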 The settings on record: HepG2 CMV promoter reporter, transcription factor profiling; actives raise or lower the signal. Put shortly: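 Cell system: HepG2, transiently transfected multiple reporter units under cis promoters. Exposure: 24 h. Detection: RT-PCR, FAM labeling, HpaI digestion, capillary electrophoresis. Analysis: bidirectional, DMSO baseline.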

The nature of assay [4]: ATG_AP_1_CIS: Attagene CIS-FACTORIAL HepG2 Assay for human Activator Protein 1 (AP-1) (AID 2282931). The settings on record: HepG2 Attagene cis-factorial AP-1 reporter mRNA; actives raise or lower the signal. Summed up:
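Multiplexed HepG2 reporter assay, 24 h dosing. mRNA induction detected by RT-PCR plus capillary electrophoresis. Activity fitted in both directions against DMSO.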

A short description of assay [5]: ATG_AP_2_CIS: Attagene CIS-FACTORIAL HepG2 Assay for human Activator Protein 2 (AP-2) (AID 2282932). To be noted: HepG2 AP-2 cis-reporter, Attagene transcription factor profiling; actives raise or lower the signal. Summed up:
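Step one: transient transfection of HepG2 with reporter transcription units. Step two: 24 h chemical exposure. Step three: RNA extraction, RT-PCR, labelled fragment analysis by capillary electrophoresis; DMSO serves as baseline.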

Assay [6] in a line: ATG_BRE_CIS: Attagene CIS-FACTORIAL HepG2 Assay for human Bone Morphogenetic Protein (BMP) Response Element (BRE) (AID 2282933). To be noted: HepG2 BMP response element reporter, Attagene transcription factor profiling; actives raise or lower the signal. Summed up: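 Endogenous transcription factor activity read in transiently transfected HepG2 cells after 24 h chemical exposure. Bidirectional curve fitting against DMSO; readout is reporter transcript level by RT-PCR with capillary electrophoresis of labelled products.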

Assay [7] concerns the target Transcription factor E2F1 (Homo sapiens) (UniProt Q01094). The experiment in a line: ATG_E2F_CIS: Attagene CIS-FACTORIAL HepG2 Assay for human E2F Transcription Factor 1 (AID 2282935). The settings on record: HepG2 Attagene cis-reporter, E2F reporter RNA transcripts; actives raise or lower the signal. Summed up: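 Total RNA from 24 h-treated, reporter-transfected HepG2 cells undergoes DNase I treatment, oligo(dT) reverse transcription, PCR and 6-FAM primer extension before capillary electrophoresis.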

Assay [8] can be described thus: ATG_E_Box_CIS: Attagene CIS-FACTORIAL HepG2 Assay for human Enhancer Box (E-box) (AID 2282936). To be noted: HepG2 E-box cis-reporter transcription, actives raise or lower the signal. Summed up: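 DMSO served as negative control and baseline for bidirectional fitting. Human hepatoma HepG2 cells, transiently transfected with cis-reporter constructs, were dosed 24 h; reporter mRNA read by RT-PCR and capillary electrophoresis.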

Assay [9] in a line: ATG_M_61_CIS: Attagene CIS-FACTORIAL HepG2 Assay for M61 Transcription Factor (Internal Marker) (AID 2282937). The settings on record: HepG2 Attagene CIS-FACTORIAL M61 internal marker reporter; actives raise or lower the signal. Put shortly: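 Endogenous transcription factor activity in HepG2 is read through transiently transfected cis-element reporter units. After 24 h dosing, RNA undergoes reverse transcription, PCR and primer extension with 6-FAM before capillary electrophoresis; DMSO-referenced bidirectional fit.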

Assay [10] can be described thus: ATG_EGR_CIS: Attagene CIS-FACTORIAL HepG2 Assay for human Early Growth Response 1 (EGR1) (AID 2282938). The settings on record: HepG2 Attagene CIS-FACTORIAL EGR reporter mRNA; actives raise or lower the signal. Put shortly:
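Activity is taken as induction or loss of reporter mRNA versus DMSO, fitted bidirectionally. Transcripts from cis-regulated reporter units in transiently transfected HepG2 were measured after 24 h by RT-PCR with capillary electrophoresis.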

A short description of assay [11]: ATG_M_19_CIS: Attagene CIS-FACTORIAL HepG2 Assay for M19 Transcription Factor (Internal Marker) (AID 2282939). The settings on record: HepG2 Attagene CIS-FACTORIAL M19 internal marker reporter; actives raise or lower the signal. Put shortly: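 Internal marker readout, fitted in both directions against DMSO, from HepG2 cells carrying transfected cis-element reporter constructs; RT-PCR and capillary electrophoresis of reporter mRNA after 24 h exposure.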

Assay [12] can be described thus: ATG_GATA_CIS: Attagene CIS-FACTORIAL HepG2 Assay for human GATA Binding Protein (AID 2282944). To be noted: HepG2 GATA cis-element reporter, Attagene multiplex mRNA; actives raise or lower the signal. Put shortly: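 Reporter transcripts from a GATA cis-regulated unit, among multiplexed reporters in transfected HepG2 cells, were measured by RT-PCR with capillary electrophoresis after 24 h dosing. Induction or loss scored relative to DMSO.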

Assay [13] is described as follows: ATG_GLI_CIS: Attagene CIS-FACTORIAL HepG2 Assay for human Zinc Finger Protein GLI1 (AID 2282945). To be noted: HepG2, Attagene cis-factorial reporter mRNA, GLI element; actives raise or lower the signal. Put shortly:
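Bidirectional curve fits relative to DMSO, using reporter mRNA levels from RT-PCR plus capillary electrophoresis. Cells were HepG2 transiently carrying cis-regulated reporter constructs, harvested 24 h after dosing.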

Assay [14] is described as follows: ATG_ISRE_CIS: Attagene CIS-FACTORIAL HepG2 Assay for human Interferon Regulatory Factor 1 (IRF1) binding to an Interferon-Stimulated Response Element (ISRE) (AID 2282948). To be noted: HepG2 ISRE cis-reporter (Attagene), mRNA transcription readout; actives raise or lower the signal. Put shortly:
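Quantitation relies on labelled RT-PCR fragments separated by capillary electrophoresis. Human HepG2 cells bearing cis-promoter reporter constructs were treated 24 h; DMSO served as baseline for bidirectional fitting.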

The nature of assay [15]: ATG_M_32_CIS: Attagene CIS-FACTORIAL HepG2 Assay for M32 Transcription Factor (Internal Marker) (AID 2282949).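 Further: background control marker of the multiplexed CIS panel rather than a real target.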 To be noted: HepG2 Attagene cis-factorial M32 reporter, mRNA; actives raise or lower the signal. Summed up:
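Following 24 h chemical exposure of HepG2 cells transiently expressing cis-promoter reporter constructs, reporter transcript levels were determined by RT-PCR with fluorescent labelling and capillary electrophoresis, then fitted bidirectionally against DMSO.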

A short description of assay [16]: ATG_MRE_CIS: Attagene CIS-FACTORIAL HepG2 Assay for human Metal Responsive Element (MRE) (AID 2282954). The settings on record: HepG2 MRE cis-reporter transcription, Attagene multiplex; actives raise or lower the signal. Summed up: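 After a 24 h chemical exposure, transiently transfected HepG2 cells yield RNA whose reporter sequences are amplified, FAM-labelled and sized by capillary electrophoresis. Curves are fitted bidirectionally relative to DMSO.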

Assay [17] concerns the target Paired box protein Pax-6 (Homo sapiens) (UniProt P26367). Description: ATG_Pax6_CIS: Attagene CIS-FACTORIAL HepG2 Assay for human Paired Box 6 (PAX6) (AID 2282956). To be noted: HepG2 CIS-FACTORIAL PAX6 reporter transcription, RNA readout; actives raise or lower the signal. Summed up: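 After twenty-four hours of chemical exposure, transfected HepG2 cells are harvested for RNA. Cis-promoter reporter transcripts are amplified, fluorescently labelled and sized by capillary electrophoresis, with gain and loss of signal scored against DMSO.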

Assay [18] is described as follows: ATG_PXRE_CIS: Attagene CIS-FACTORIAL HepG2 Assay for human Pregnane X Receptor Element (PXRE) (AID 2282957). The settings on record: HepG2 Attagene CIS-FACTORIAL PXRE reporter, mRNA; actives raise or lower the signal. Summed up:
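HepG2 cells transiently transfected with cis-element-driven multiplexed reporter units; after 24 h chemical exposure, reporter mRNA measured by RT-PCR, 6-FAM labelling, HpaI digestion and capillary electrophoresis. Bidirectional fitting relative to DMSO.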

The target in assay [19] is Transcription factor Sp1 (Homo sapiens) (UniProt P08047). Description: ATG_Sp1_CIS: Attagene CIS-FACTORIAL HepG2 Assay for human Specificity Protein 1 (Sp1) (AID 2282961). The settings on record: HepG2 Sp1 cis-reporter transcription, actives raise or lower the signal. Summed up: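 Cells: HepG2, transiently transfected with cis-regulated multiplexed reporters. Exposure: 24 h. Detection: reporter transcripts amplified, fluorescently labeled, restriction-digested and sized by capillary electrophoresis. Analysis: bidirectional fit relative to DMSO.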

For assay [20], the target named is Signal transducer and activator of transcription 3 (Homo sapiens) (UniProt P40763). Description: ATG_STAT3_CIS: Attagene CIS-FACTORIAL HepG2 Assay for human Signal Transducer and Activator of Transcription 3 (STAT3) (AID 2282963). The settings on record: HepG2, Attagene cis-factorial STAT3 reporter transcription; actives raise or lower the signal. Summed up:
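After a 24 h compound incubation, total RNA from MRTU-transfected HepG2 cells was converted to cDNA and reporter sequences PCR-amplified, labelled and profiled by capillary electrophoresis. Gain and loss of signal were referenced to DMSO.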

Calls of active or inactive are those of the source. How the source made its calls: active means hit-call score of the fitted dose curve at least 0.9, where 1 is the maximum; inactive means score below 0.9.

Sequence of Paired box protein Pax-6 (Homo sapiens) (P26367 whole entry, looked up): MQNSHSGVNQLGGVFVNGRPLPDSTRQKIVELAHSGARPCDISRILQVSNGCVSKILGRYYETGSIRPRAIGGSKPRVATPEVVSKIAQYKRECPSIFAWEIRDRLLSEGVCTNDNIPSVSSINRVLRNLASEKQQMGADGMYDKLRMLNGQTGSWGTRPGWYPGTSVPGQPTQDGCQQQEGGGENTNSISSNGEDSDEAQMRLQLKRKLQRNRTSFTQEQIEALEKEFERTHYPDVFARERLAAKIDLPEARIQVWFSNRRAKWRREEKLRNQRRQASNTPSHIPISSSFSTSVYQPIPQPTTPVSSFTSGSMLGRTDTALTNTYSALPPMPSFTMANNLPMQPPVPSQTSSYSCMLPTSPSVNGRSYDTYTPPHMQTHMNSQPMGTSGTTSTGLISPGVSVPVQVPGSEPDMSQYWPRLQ
Sequence of Transcription factor Sp1 (Homo sapiens) (P08047 whole entry, looked up): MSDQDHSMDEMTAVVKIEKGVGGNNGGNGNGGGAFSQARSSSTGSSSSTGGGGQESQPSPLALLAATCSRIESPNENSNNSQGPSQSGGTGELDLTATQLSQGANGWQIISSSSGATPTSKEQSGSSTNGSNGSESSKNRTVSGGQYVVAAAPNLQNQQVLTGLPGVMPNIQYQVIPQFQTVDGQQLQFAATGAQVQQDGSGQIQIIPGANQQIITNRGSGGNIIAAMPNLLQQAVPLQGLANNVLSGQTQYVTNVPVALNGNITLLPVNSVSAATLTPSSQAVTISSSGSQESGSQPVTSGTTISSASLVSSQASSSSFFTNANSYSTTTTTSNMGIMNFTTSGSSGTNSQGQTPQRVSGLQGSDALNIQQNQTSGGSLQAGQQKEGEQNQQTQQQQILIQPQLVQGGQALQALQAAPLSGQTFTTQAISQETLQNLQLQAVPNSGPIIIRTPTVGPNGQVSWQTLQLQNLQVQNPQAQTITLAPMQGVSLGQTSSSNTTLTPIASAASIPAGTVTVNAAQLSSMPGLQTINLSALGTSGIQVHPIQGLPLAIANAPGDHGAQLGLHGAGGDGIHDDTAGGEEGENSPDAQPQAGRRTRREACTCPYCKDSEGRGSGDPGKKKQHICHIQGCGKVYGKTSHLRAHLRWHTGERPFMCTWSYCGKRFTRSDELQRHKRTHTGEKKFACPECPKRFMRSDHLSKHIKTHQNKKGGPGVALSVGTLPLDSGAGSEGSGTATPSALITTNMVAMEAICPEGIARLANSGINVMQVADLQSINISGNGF
Sequence of Transcription factor E2F1 (Homo sapiens) (Q01094 whole entry, looked up): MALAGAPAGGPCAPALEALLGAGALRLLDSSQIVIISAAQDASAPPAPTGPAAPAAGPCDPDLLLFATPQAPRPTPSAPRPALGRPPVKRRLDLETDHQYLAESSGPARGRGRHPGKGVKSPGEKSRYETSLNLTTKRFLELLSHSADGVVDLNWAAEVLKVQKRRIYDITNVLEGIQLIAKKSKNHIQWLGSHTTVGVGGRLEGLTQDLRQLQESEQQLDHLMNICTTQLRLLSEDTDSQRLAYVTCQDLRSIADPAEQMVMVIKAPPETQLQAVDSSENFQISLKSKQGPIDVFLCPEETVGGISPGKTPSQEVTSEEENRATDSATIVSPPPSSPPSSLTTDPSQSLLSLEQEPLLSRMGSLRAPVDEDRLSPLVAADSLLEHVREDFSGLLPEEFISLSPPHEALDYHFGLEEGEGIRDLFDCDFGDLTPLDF
Sequence of CCAAT/enhancer-binding protein beta (Homo sapiens) (P17676 whole entry, looked up): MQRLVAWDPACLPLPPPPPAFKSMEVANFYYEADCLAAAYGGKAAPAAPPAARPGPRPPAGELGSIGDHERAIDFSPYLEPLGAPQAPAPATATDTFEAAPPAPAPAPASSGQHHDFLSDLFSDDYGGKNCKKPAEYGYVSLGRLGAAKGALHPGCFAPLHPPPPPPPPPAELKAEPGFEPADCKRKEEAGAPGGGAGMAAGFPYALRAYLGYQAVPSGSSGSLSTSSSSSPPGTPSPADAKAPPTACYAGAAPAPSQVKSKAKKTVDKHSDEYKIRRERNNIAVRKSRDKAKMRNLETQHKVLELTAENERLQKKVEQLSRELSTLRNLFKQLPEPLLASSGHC
Sequence of Signal transducer and activator of transcription 3 (Homo sapiens) (P40763 whole entry, looked up): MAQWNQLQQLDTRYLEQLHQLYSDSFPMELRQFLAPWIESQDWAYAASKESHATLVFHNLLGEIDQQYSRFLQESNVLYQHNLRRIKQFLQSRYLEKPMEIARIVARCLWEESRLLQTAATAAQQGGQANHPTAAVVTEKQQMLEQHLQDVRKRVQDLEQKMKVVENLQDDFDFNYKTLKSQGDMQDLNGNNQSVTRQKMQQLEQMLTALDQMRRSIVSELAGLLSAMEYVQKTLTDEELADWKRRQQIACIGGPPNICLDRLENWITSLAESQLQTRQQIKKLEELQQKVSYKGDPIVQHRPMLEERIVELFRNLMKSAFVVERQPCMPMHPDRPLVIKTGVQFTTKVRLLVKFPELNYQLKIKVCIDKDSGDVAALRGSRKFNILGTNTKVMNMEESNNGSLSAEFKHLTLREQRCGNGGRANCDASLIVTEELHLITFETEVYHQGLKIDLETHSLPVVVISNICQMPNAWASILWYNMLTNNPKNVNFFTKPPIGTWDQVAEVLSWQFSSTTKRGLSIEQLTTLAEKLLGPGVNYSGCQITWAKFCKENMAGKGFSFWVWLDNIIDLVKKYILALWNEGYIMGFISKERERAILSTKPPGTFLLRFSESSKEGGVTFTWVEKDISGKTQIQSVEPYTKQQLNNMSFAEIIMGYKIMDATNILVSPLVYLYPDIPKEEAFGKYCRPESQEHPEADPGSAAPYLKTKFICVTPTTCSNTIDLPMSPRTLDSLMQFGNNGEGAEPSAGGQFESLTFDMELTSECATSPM

On to `Cc1cc2nc3c(=O)[nH]c(=O)nc-3n(C[C@H](O)[C@H](O)[C@H](O)CO)c2cc1C`, for which the compound was called inactive in assay [1], in assay [2], in assay [3], in [4], in assay [5] and in [6]. Also, the compound was classed as inactive in assay [7], in assay [8], in assay [9], in assay [10], in assay [11] and in assay [12]. Also, the call in [13], in [14], in assay [15], in assay [16], in assay [17] and in assay [19] was inactive. In addition, the result in assay [20] was inactive. Besides, the AC50 in assay [18] is 47.2 µM (active).

Turning to `CCOC(=O)CC(=O)OCC`, the call in assay [1], in [2], in [3], in assay [4], in assay [5] and in [6] was inactive. Besides, the compound was called inactive in assay [7], in assay [8], in assay [9], in [10], in assay [11] and in [12]. The compound was called inactive in assay [13], in [14], in assay [15], in assay [16], in assay [17] and in assay [18]. The result in assay [19] and in assay [20] was inactive.

Turning to `Cc1cc(O)cc(C)c1Cl`, the values for the AC50 in assay [1], in assay [3] and in [19] were 79 µM (active), 37.3 µM (active) and 109 µM (active), respectively. The result in [2], in assay [4], in assay [5], in assay [6], in assay [7] and in [8] was inactive. Besides, the outcome in assay [9], in [10], in assay [11], in assay [12], in assay [13] and in assay [14] was inactive. Further, the compound was called inactive in assay [15], in assay [16], in [17], in [18] and in assay [20].

Take `CCCc1c(OCCCCc2nn[nH]n2)ccc(C(C)=O)c1O`: the compound was classed as inactive in [1], in [2], in assay [4], in assay [5], in [7] and in assay [8]. Besides, the compound was called inactive in assay [9], in [10], in assay [11], in assay [12], in [13] and in assay [14]. For the same compound, the compound was classed as inactive in [15], in assay [17], in assay [19] and in assay [20]. In addition, the AC50 in assay [3] was 135 µM (active); in assay [6], 180 µM (active); in assay [16], 128 µM (active); in [18] it was 27.4 µM (active).

`CCC(=O)OCc1ccc(OC)cc1`: the call in assay [1], in assay [2], in [3], in [4], in [5] and in assay [6] was inactive. The result in assay [7], in [8], in assay [9], in assay [10], in assay [11] and in [12] was inactive. The compound was classed as inactive in assay [13], in [14], in [15], in [16], in assay [17] and in assay [19]. Also, the compound was classed as inactive in assay [20]. Further, the AC50 in assay [18] is 29.7 µM (active).

Take `CCCCNC(N)=O`: the compound was called inactive in [1], in assay [2], in assay [3], in [4], in assay [5] and in assay [6]. Moreover, the result in assay [7], in assay [8], in [9], in assay [10], in assay [11] and in assay [12] was inactive. Also, the result in assay [13], in assay [14], in assay [15], in assay [16], in assay [17] and in assay [19] was inactive. For the same compound, the outcome in assay [20] was inactive. In addition, the AC50 in assay [18] was 68.7 µM (active).

In the case of `CC(=O)OC(C)(C)Cc1ccccc1`, the outcome in assay [1], in assay [2], in assay [3], in assay [4], in assay [5] and in [6] was inactive. The outcome in assay [7], in assay [8], in assay [9], in assay [10], in assay [11] and in assay [12] was inactive. The compound was called inactive in assay [13], in assay [14], in [15], in [16], in assay [17] and in [18]. Besides, the result in assay [19] and in assay [20] was inactive.

These data come from PubChem BioAssay (EPA / NIEHS).
